Data published in ChEMBL document CHEMBL4513216, “Probing the Open Global Health Chemical Diversity Library for Multistage-Active Starting Points for Next-Generation Antimalarials” (ACS Infect Dis, 2020).
The whole screen tested about 69,000 compounds, of which about 8,600 (12%) showed an effect of 50% or more. What follows is part of a selection rich in strong results, with near analogues and random picks from the rest.

Each compound was assayed on Plasmodium berghei (assay: Screen against P. berghei liver stage (PbLuc), transformed with Luciferase, at 10uM). Conditions: tested at 10 uM.
Type: functional, HepG2

In order of falling INHIBITION:
1. Cc1nn(C)c(C)c1C1CCCN1Cc1cccc(OCC(N)=O)c1 (stereo not given)  72.9%
2. NC(=O)COc1cccc(CN2CCCC2c2ccc[nH]2)c1 (stereo not given)  62.6%
3. COc1cccc(CN2CCCC2c2ccc[nH]2)c1 (stereo not given)  62.6%
4. COc1cc(Cl)ccc1CNC(=O)N(C)C(C)CS(C)(=O)=O (stereo not given)  61%
5. COc1cccc(C2CCCN2Cc2nnnn2C2CC2)c1 (stereo not given)  51.6%
6. N#Cc1cccc(CN2CCCC2c2ccc[nH]2)c1 (stereo not given)  50.7%
7. N#CCCCOc1cccc(CN2CCCC2c2ccc[nH]2)c1 (stereo not given)  43.1%
8. COc1ccccc1CCNC(=O)N(C)C(C)CS(C)(=O)=O (stereo not given)  38.7%
9. Cc1cnn(CC2CCCCN2CC(=O)Nc2nc(C)cs2)c1 (stereo not given)  33.8%
10. CC(C)Oc1ccccc1CNC(=O)N(C)C(C)CS(C)(=O)=O (stereo not given)  33.2%
11. CCCS(=O)(=O)N1C[C@@H](c2nc(C)no2)C[C@H]2OCC[C@H]21  33%
12. COc1cccc(S(=O)(=O)CCN2CCCC2c2ccc[nH]2)c1 (stereo not given)  32.3%
13. NC(=O)c1ccc(OCC(=O)N2CCCC2c2ccc[nH]2)cc1 (stereo not given)  28.2%
14. CN(C)c1cccc(C2CCCN2Cc2nnnn2C2CC2)c1 (stereo not given)  26.6%
15. COc1cccc(CC2CN(C3CCC3)CCO2)c1 (stereo not given)  25.8%
16. Cn1ccnc1CC1CCCN(C(=O)Cc2ccccc2)C1 (stereo not given)  21.9%
17. COCc1n[nH]c2c1CN(C(=O)c1ccncc1)C2  21.6%
18. COc1ccc(C2CCCN2Cc2nnnn2C2CC2)cc1OC (stereo not given)  19.7%
19. CCN1CC[C@@]2(C(=O)N3CCOCC3)CCN(C(=O)C(C)C)CC[C@@H]12  14.9%
20. CCOC1CCCN(C(=O)c2nn(-c3ccccc3F)cc2O)C1 (stereo not given)  11.2%
21. Cc1nc(CN2CCO[C@@H]3CN(C(=O)CC4CC4)C[C@@H]3C2)cs1  9.63%
22. CCC1=N[C@@]2(CC[C@@H]3CN(CC4CC4)C[C@@H]32)C(=O)N1CC  7.31%
23. N#Cc1cccc(CN2CCCC2Cn2cncn2)c1 (stereo not given)  7.18%
24. Cc1nn(C)c(C)c1C1CCCN1Cc1cccc(C(N)=O)c1 (stereo not given)  5.37%
25. Cc1nc(Cn2c3c(ccc2=O)CCN(CC2CC2)CC3)cs1  -8.85%
26. CN(C)c1ncc2c(O)nc(C3CCNCC3)cc2n1  -9.51%
27. N#Cc1cccc(CN2CCCC2Cn2cccn2)c1 (stereo not given)  -11.4%
28. COc1cccc(CN2CCCC2c2c(C)nn(C)c2C)c1 (stereo not given)  -14.8%
29. Cc1ccccc1NC(=O)c1cncc(C2CCNCC2)n1  -20.6%
30. NC(=O)COc1cccc(Cn2cccn2)c1  -24.9%
